According to ChEMBL document CHEMBL2218924, “A broad activity screen in support of a chemogenomic map for kinase signalling research and drug discovery” (Biochem J, 2013):

Legend:
[1] = molecular target: T1, Rhodopsin kinase GRK7 (Homo sapiens) (UniProt Q8WTQ7); conditions: at 10 µM
T1 sequence (whole entry): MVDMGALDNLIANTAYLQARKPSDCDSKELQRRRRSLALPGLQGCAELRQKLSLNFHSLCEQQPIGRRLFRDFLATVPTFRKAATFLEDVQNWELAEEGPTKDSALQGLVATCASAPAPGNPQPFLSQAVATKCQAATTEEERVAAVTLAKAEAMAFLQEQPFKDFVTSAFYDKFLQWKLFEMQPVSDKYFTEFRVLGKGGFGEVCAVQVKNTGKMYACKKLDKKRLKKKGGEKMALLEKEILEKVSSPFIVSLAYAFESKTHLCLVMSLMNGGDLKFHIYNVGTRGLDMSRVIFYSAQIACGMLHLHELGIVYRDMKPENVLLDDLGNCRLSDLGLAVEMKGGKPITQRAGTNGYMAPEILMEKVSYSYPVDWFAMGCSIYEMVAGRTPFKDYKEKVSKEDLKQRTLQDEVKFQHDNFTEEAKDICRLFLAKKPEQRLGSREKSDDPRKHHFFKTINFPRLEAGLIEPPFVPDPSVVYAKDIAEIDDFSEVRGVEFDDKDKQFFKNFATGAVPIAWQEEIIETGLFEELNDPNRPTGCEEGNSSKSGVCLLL

[2] = molecular target: Glycogen synthase kinase-3 alpha (Homo sapiens) (UniProt P49840); conditions: at 1 µM
Glycogen synthase kinase-3 alpha (Homo sapiens), sequence (P49840 2-483 limits assumed): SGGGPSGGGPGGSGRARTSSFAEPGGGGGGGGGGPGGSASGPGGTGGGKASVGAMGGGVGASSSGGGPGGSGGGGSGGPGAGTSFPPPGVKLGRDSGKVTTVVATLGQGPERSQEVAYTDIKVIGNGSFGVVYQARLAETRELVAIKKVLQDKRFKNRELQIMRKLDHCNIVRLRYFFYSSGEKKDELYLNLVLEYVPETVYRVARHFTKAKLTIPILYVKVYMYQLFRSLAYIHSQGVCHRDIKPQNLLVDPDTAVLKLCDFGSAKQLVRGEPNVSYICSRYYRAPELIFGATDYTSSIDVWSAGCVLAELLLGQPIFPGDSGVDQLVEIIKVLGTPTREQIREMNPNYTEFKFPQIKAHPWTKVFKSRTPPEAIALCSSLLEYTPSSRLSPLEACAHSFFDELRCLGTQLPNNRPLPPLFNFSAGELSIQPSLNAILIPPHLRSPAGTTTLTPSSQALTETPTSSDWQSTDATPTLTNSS

[3] = molecular target: Glycogen synthase kinase-3 alpha (Homo sapiens) (UniProt P49840); conditions: at 10 µM
[4] = molecular target: Glycogen synthase kinase-3 beta (Homo sapiens) (UniProt P49841); conditions: at 1 µM
Glycogen synthase kinase-3 beta (Homo sapiens), sequence (P49841 whole entry, looked up): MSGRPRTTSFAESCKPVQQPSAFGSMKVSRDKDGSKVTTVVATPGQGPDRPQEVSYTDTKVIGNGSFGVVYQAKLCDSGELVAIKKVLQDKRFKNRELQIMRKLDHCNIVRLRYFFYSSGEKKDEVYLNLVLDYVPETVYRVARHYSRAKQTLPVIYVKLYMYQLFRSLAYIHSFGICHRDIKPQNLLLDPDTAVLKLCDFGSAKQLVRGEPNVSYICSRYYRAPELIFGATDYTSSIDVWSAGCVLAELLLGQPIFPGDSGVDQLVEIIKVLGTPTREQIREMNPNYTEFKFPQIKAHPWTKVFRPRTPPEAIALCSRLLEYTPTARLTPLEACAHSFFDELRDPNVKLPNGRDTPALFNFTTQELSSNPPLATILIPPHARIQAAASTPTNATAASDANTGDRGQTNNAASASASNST

[5] = molecular target: Glycogen synthase kinase-3 beta (Homo sapiens) (UniProt P49841); conditions: at 10 µM
[6] = molecular target: Homeodomain-interacting protein kinase 1 (Homo sapiens) (UniProt Q86Z02); conditions: at 1 µM
Homeodomain-interacting protein kinase 1 (Homo sapiens), sequence (Q86Z02 whole entry, looked up): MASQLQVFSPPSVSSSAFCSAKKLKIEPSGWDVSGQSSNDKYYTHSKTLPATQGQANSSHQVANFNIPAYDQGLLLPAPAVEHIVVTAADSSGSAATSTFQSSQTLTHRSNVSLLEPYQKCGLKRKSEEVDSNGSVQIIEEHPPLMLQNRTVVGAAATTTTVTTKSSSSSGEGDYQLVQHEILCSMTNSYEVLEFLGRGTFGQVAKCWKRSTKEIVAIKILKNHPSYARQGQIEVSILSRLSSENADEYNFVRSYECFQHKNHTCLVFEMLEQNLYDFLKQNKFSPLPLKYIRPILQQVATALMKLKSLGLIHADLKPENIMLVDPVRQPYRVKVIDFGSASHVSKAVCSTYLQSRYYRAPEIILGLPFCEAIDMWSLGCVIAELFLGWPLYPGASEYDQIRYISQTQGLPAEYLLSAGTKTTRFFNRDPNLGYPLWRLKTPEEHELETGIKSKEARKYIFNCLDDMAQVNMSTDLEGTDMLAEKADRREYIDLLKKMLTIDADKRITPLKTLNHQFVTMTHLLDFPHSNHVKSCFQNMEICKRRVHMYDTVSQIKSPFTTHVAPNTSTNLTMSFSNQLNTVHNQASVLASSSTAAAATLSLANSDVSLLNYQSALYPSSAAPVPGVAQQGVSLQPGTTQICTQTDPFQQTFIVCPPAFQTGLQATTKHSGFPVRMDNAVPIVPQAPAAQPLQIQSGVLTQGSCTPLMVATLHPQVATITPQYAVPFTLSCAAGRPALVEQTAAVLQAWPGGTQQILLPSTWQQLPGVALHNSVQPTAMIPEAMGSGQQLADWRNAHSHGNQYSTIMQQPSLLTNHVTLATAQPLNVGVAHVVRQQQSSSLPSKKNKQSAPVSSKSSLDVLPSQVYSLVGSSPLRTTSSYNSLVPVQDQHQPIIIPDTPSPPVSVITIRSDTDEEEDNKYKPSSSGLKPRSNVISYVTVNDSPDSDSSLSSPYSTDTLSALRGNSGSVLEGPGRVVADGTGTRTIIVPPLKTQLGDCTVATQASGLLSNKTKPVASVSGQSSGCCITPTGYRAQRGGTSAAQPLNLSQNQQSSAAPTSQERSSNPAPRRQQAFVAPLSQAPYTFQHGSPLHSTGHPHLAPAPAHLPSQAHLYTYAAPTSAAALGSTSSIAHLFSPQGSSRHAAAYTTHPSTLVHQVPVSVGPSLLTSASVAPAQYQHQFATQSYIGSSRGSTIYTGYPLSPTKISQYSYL

[7] = molecular target: Homeodomain-interacting protein kinase 1 (Homo sapiens) (UniProt Q86Z02); conditions: at 10 µM
[8] = molecular target: Homeodomain-interacting protein kinase 2 (Homo sapiens) (UniProt Q9H2X6); conditions: at 1 µM
[9] = molecular target: Homeodomain-interacting protein kinase 2 (Homo sapiens) (UniProt Q9H2X6); conditions: at 10 µM
[10] = molecular target: Homeodomain-interacting protein kinase 3 (Homo sapiens) (UniProt Q9H422); conditions: at 1 µM
Homeodomain-interacting protein kinase 3 (Homo sapiens), sequence (Q9H422 whole entry, looked up): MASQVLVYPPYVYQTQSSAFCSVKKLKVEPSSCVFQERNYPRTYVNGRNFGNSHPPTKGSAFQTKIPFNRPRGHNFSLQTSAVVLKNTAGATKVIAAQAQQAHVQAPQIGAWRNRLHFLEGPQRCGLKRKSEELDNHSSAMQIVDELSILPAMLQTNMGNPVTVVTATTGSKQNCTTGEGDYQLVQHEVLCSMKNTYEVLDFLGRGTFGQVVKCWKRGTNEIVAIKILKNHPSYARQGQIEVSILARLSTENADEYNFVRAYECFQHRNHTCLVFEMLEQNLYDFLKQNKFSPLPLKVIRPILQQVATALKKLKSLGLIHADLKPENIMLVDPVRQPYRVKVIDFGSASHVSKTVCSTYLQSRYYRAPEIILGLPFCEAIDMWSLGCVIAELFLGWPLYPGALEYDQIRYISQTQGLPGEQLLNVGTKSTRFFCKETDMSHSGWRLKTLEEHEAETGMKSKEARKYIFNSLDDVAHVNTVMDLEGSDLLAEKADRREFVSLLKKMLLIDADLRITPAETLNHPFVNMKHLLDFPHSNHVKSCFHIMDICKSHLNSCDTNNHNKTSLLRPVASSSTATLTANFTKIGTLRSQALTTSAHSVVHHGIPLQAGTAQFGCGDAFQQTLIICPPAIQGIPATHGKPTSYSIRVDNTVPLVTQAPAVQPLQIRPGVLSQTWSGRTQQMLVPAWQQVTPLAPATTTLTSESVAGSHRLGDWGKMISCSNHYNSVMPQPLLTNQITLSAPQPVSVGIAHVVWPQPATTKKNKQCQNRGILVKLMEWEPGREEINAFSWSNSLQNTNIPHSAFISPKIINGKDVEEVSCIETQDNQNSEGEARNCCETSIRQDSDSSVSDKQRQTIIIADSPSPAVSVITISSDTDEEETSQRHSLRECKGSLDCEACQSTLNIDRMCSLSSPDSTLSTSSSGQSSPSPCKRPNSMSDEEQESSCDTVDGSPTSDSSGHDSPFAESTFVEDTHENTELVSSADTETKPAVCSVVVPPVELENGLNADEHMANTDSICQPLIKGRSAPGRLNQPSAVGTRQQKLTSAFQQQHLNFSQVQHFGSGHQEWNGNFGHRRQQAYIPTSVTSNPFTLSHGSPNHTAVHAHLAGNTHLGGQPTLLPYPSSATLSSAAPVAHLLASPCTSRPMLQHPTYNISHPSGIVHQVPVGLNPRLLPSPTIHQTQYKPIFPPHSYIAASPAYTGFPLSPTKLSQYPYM

[11] = molecular target: Homeodomain-interacting protein kinase 3 (Homo sapiens) (UniProt Q9H422); conditions: at 10 µM
[12] = molecular target: T2, Serine/threonine-protein kinase haspin (Homo sapiens) (UniProt Q8TF76); conditions: at 1 µM
T2 sequence (whole entry): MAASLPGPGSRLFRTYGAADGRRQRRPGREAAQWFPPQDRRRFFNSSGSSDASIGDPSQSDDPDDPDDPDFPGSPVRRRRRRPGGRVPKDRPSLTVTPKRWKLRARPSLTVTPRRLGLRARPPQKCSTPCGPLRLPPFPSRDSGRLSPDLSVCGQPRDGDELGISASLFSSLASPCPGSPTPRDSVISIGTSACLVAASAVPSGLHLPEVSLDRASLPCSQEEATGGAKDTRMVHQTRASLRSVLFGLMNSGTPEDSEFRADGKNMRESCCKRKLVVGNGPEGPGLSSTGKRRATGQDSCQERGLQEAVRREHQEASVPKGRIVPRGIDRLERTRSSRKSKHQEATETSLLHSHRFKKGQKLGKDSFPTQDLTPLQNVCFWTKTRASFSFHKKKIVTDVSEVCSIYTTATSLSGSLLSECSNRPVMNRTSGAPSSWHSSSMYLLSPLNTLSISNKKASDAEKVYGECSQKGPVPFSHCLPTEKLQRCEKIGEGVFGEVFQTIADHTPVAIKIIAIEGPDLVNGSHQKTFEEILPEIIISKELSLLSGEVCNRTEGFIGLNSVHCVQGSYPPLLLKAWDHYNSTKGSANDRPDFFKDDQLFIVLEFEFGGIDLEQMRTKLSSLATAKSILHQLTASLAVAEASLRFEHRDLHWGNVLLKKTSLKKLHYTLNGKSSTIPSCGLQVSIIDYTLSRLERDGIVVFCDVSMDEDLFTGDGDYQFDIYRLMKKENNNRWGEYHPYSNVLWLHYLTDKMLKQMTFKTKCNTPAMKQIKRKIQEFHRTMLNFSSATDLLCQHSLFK

[13] = molecular target: T2, Serine/threonine-protein kinase haspin (Homo sapiens); conditions: at 10 µM
[14] = molecular target: Tyrosine-protein kinase HCK (Homo sapiens) (UniProt P08631); conditions: at 1 µM
[15] = molecular target: Tyrosine-protein kinase HCK (Homo sapiens) (UniProt P08631); conditions: at 10 µM
[16] = molecular target: Tyrosine-protein kinase HCK (Homo sapiens) (UniProt P08631); conditions: at 1 µM; remark: listed apart in the source
[17] = molecular target: Tyrosine-protein kinase HCK (Homo sapiens) (UniProt P08631); conditions: at 10 µM; remark: listed apart in the source
[18] = molecular target: T3, Protein kinase C zeta type (Homo sapiens) (UniProt Q05513); conditions: at 10 µM
T3 sequence (whole entry): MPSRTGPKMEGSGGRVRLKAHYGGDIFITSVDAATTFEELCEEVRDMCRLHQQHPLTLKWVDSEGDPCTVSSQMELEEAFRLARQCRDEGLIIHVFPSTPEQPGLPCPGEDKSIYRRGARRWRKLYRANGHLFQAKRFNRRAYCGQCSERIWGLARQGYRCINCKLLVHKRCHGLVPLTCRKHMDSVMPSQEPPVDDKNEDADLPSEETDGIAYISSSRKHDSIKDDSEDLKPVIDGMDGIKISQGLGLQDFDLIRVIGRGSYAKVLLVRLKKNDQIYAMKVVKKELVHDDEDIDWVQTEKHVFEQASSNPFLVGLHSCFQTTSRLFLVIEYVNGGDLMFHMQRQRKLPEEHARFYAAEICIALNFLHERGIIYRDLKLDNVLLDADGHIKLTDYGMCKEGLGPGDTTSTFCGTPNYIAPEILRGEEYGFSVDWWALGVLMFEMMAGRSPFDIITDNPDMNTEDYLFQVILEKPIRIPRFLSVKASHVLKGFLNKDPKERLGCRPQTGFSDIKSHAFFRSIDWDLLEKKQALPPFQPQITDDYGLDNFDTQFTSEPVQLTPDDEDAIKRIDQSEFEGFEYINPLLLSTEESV

[19] = molecular target: Insulin-like growth factor 1 receptor (Homo sapiens) (UniProt P08069); conditions: at 1 µM
Insulin-like growth factor 1 receptor (Homo sapiens), sequence (P08069 31-736 limits assumed): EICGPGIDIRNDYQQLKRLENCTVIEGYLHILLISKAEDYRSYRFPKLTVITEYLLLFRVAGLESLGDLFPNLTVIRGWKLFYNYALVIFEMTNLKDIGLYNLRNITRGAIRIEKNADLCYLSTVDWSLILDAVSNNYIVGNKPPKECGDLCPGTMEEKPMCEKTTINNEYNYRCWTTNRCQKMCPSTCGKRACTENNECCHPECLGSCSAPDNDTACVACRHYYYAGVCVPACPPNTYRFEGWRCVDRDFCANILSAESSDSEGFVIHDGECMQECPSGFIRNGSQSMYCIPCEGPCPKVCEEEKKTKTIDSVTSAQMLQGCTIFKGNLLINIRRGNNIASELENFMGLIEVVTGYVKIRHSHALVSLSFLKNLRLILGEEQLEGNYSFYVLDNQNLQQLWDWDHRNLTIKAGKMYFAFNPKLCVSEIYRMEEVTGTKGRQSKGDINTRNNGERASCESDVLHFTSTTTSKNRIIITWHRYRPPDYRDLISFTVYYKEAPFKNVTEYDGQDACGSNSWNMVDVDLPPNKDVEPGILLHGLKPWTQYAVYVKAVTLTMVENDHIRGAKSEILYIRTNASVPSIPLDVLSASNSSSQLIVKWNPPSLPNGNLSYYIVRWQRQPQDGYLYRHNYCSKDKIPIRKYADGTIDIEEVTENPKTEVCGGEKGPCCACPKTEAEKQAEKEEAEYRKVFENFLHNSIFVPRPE
Insulin-like growth factor 1 receptor (Homo sapiens), sequence (P08069 741-1367 limits assumed): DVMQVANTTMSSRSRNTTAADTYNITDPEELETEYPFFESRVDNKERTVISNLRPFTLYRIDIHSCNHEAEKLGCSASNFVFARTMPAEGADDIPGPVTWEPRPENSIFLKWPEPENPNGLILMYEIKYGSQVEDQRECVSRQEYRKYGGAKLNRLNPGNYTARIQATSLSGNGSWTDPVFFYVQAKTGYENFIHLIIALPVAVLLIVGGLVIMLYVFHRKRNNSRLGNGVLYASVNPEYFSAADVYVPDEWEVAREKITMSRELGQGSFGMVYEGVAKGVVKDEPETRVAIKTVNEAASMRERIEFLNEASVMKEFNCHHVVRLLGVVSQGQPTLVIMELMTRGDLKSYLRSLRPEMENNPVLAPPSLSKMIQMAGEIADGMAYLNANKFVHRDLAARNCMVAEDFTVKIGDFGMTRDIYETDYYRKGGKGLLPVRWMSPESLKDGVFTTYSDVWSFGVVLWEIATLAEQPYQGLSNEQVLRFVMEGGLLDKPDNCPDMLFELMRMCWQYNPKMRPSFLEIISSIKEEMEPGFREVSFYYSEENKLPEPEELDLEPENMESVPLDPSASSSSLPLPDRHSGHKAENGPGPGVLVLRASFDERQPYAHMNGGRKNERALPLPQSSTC

[20] = molecular target: Insulin-like growth factor 1 receptor (Homo sapiens) (UniProt P08069); conditions: at 10 µM

| Structure (SMILES) | residual activity [1] [%] | residual activity [2] [%] | residual activity [3] [%] | residual activity [4] [%] | residual activity [5] [%] | residual activity [6] [%] | residual activity [7] [%] | residual activity [8] [%] | residual activity [9] [%] | residual activity [10] [%] | residual activity [11] [%] | residual activity [12] [%] | residual activity [13] [%] | residual activity [14] [%] | residual activity [15] [%] | residual activity [16] [%] | residual activity [17] [%] | residual activity [18] [%] | residual activity [19] [%] | residual activity [20] [%] |
| --- | --- | --- | --- | --- | --- | --- | --- | --- | --- | --- | --- | --- | --- | --- | --- | --- | --- | --- | --- | --- |
| O=C(O)/C=C/c1cc(Br)c(Br)c(Br)c1Br | 95 | 93 | 51 | 125 | 106 | 93 | 53 | 83 | 27 | 94 | 54 | 79 | 71 | 59 | 48 | 107 | 106 | 88 | – | – |
| CC(C)(C)n1nc(Cc2cccc3ccccc23)c2c(N)ncnc21 | 56 | 116 | 130 | 103 | 65 | 95 | 107 | 101 | 110 | 93 | 97 | 79 | 16 | 32 | 3 | 43 | – | 116 | 142 | 96 |
| Cn1c2ccccc2c2c3c(c4c5ccccc5n(CCC#N)c4c21)CNC3=O | 34 | 20 | 19 | 15 | 26 | – | – | 20 | 11 | – | – | 11 | 8 | 31 | 9 | 69 | 58 | 108 | 145 | 104 |
| O=C(c1cc2cc(O)ccc2[nH]1)c1cc2cc(O)ccc2[nH]1 | 54 | – | 26 | 59 | 20 | – | – | 83 | 28 | 76 | 25 | 39 | 7 | 23 | 5 | 8 | 3 | – | 65 | 63 |
| O=C1Nc2ccc(Cl)cc2/C1=C/c1cc(Cl)c(O)c(Cl)c1 | 79 | 75 | 30 | 84 | 44 | 93 | 88 | 76 | 22 | 79 | 46 | 12 | 1 | 61 | 15 | 86 | 53 | – | 126 | – |
| COc1ccc2c(c1)c(C1=C(c3c[nH]c4ccccc34)C(=O)NC1=O)cn2CCCN(C)C | 44 | 15 | -1 | 30 | 4 | – | 34 | 57 | 13 | 72 | 22 | 98 | 56 | 65 | 53 | 98 | 72 | 27 | 134 | 104 |
| O=C1C(Cl)=C(N2C(=O)CCC2=O)C(=O)c2ccccc21 | 90 | – | – | 120 | 93 | – | 89 | 102 | 92 | 93 | 86 | 96 | – | 71 | 63 | 91 | – | – | 93 | 130 |
| O=C1Nc2ccccc2/C1=C\c1c(Cl)[nH]c2ccccc12 | 87 | – | – | 141 | 80 | – | – | – | – | – | – | 85 | 61 | 79 | 27 | – | 87 | – | – | – |
| Cc1cc(C)c(/C=C2\C(=O)Nc3ccccc32)[nH]1 | 60 | 106 | 124 | – | – | – | – | 80 | 39 | – | – | 100 | 77 | 60 | 25 | 63 | 40 | – | – | – |
| CCCC(=O)Oc1ccc2[nH]c(C(=O)c3cc4ccccc4[nH]3)cc2c1 | 82 | – | 125 | 99 | 95 | 98 | 103 | 102 | 100 | 93 | 98 | 106 | 99 | 70 | 36 | 98 | 94 | – | 143 | 106 |
| Nc1ncnc2c1cnn2-c1ccccc1 | 94 | – | 140 | 84 | – | – | – | 101 | 95 | 99 | 94 | – | 83 | 83 | 68 | 96 | 85 | – | 140 | 129 |
| NC(=O)Nc1sc(-c2ccc(F)cc2)cc1C(N)=O | 19 | 64 | 29 | – | – | 106 | 87 | 94 | 67 | 100 | 90 | 63 | 51 | 24 | 6 | 37 | 7 | 100 | 82 | 32 |
